Laboratory results reported in PubChem BioAssay.
The list shows a part of the results. Calls of active or inactive are those of the source. Unless noted, no rule for the calls is given here.

Legend:
[1] = target: Regulator of G-protein signaling 16 (Homo sapiens) (UniProt O15492); experiment: modulators of RGS–Galpha-o binding, primary screen, biochemical, multiplexed beads, flow cytometry, RGS4/7/8/16/19 (AID 1504); details: multiplexed bead flow cytometry, measured here: RGS16 interaction, at 10 µM;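 also: fluorescently labeled Galpha-o bound to GDP with aluminium fluoride binding biotinylated RGS beads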
[2] = target: Regulator of G-protein signaling 19 (Homo sapiens) (UniProt P49795); experiment: as above; details: multiplexed bead flow cytometry, measured here: RGS19 interaction, at 10 µM
[3] = target: Regulator of G-protein signaling 4 (Homo sapiens) + Guanine nucleotide-binding protein G(o) subunit alpha (Homo sapiens) (UniProt P49798+P09471); experiment: as above; details: multiplexed bead flow cytometry, at 10 µM
[4] = target: Regulator of G-protein signaling 7 (Homo sapiens) (UniProt P49802); experiment: as above; details: multiplexed bead flow cytometry, measured here: RGS7 interaction, at 10 µM
[5] = target: Regulator of G-protein signaling 8 (Homo sapiens) (UniProt P57771); experiment: as above; details: multiplexed bead flow cytometry, measured here: RGS8 interaction, at 10 µM
[6] = disruption of biotin probe capture by avidin, counter-screen for RGS protein interaction modulators, biochemical, flow cytometry, bead-based (AID 1783;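 active = inhibition above 50%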;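 also: median green fluorescence of gated singlet beads compared with DMSO control wells; 0% = DMSO wells and 100% = complete loss of bead fluorescence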); details: streptavidin beads, fluorescein-biotin binding; at 10 µM, stronger effect = higher value
[7] = target: Guanine nucleotide-binding protein G(o) subunit alpha (Homo sapiens) (UniProt P09471); experiment: RGS8-Galphao binding modulators, confirmation, biochemical, multiplexed bead flow cytometry, single concentration (AID 1836; in the data active = binding response below about 72% or above about 130%; inactive = in between;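 also: Galphao activated as GDP AlF4 complex before binding bead RGS8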); details: bead-based flow cytometry RGS8-Galphao binding, fluorescence; at 10 µM; actives lie on both sides
[8] = target: Guanine nucleotide-binding protein G(o) subunit alpha (Homo sapiens) (UniProt P09471); experiment: RGS7-Galphao binding modulators, confirmation, biochemical, multiplexed bead flow cytometry, single concentration (AID 1837; in the data active = response below about 75% or above about 130%; inactive = in between;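 also: fluorescent Galphao activated with GDP and aluminum fluoride binding bead-coupled RGS7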); details: bead-based flow cytometry RGS7-Galphao binding; at 10 µM; actives lie on both sides
[9] = target: Regulator of G-protein signaling 16 (Homo sapiens) + Guanine nucleotide-binding protein G(o) subunit alpha (Homo sapiens) (UniProt O15492+P09471); experiment: modulators of RGS16-Galphao protein binding, confirmation, biochemical, single concentration, multiplexed bead flow cytometry (AID 1838; in the data active = response below about 74% or above about 130%; inactive = in between;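 also: Galphao activated as the GDP aluminium fluoride complex binding bead-coupled RGS16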); details: bead-based flow cytometry, at 10 µM, actives lie on both sides
[10] = target: Guanine nucleotide-binding protein G(o) subunit alpha (Homo sapiens) (UniProt P09471); experiment: modulators of RGS4-Galphao protein binding, confirmation, biochemical, single concentration, multiplexed bead flow cytometry (AID 1840; in the data active = binding response below about 74% or above about 130%; inactive = in between); details: at 10 µM, actives lie on both sides
[11] = target: Guanine nucleotide-binding protein G(o) subunit alpha (Homo sapiens) + Regulator of G-protein signaling 19 (Homo sapiens) (UniProt P09471+P49795); experiment: regulators of RGS19-Galphao binding, confirmation, biochemical, single point, multiplexed bead flow cytometry (AID 1841; in the data active = response below about 50% or above about 160%; inactive = in between;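 also: 100% = no compound control and 0% = blank background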); details: bead-based flow cytometry RGS19-Galphao binding; at 10 µM; actives lie on both sides
Chain of Guanine nucleotide-binding protein G(o) subunit alpha (Homo sapiens) + Regulator of G-protein signaling 19 (Homo sapiens) (P09471 whole entry, looked up): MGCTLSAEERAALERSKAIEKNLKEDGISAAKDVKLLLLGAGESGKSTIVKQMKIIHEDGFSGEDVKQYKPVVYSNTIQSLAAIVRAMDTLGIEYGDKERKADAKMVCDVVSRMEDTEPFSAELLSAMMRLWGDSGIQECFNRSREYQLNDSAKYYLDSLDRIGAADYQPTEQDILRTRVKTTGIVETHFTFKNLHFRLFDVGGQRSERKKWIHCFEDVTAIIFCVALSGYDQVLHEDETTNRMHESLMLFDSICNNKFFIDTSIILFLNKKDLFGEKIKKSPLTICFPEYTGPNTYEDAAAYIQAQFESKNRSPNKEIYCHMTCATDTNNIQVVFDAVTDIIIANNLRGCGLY
Chain of Guanine nucleotide-binding protein G(o) subunit alpha (Homo sapiens) + Regulator of G-protein signaling 19 (Homo sapiens) (P49795 whole entry, looked up): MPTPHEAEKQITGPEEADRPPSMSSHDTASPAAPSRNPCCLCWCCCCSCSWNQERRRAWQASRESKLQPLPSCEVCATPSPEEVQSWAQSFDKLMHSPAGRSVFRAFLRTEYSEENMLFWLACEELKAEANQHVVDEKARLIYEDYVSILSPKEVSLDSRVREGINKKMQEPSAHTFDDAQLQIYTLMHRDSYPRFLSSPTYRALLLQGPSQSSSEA

Chain of Regulator of G-protein signaling 16 (Homo sapiens) + Guanine nucleotide-binding protein G(o) subunit alpha (Homo sapiens) (O15492 whole entry, looked up): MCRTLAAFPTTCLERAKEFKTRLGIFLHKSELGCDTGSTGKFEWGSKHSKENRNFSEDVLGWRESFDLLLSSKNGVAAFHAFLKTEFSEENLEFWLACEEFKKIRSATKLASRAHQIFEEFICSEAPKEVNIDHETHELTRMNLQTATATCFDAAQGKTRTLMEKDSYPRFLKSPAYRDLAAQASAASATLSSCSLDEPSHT
Chain of Regulator of G-protein signaling 16 (Homo sapiens) + Guanine nucleotide-binding protein G(o) subunit alpha (Homo sapiens) (P09471 whole entry, looked up): as the sequence (P09471 whole entry, looked up) above
Chain of Guanine nucleotide-binding protein G(o) subunit alpha (Homo sapiens) (P09471 whole entry, looked up): as above
Chain of Regulator of G-protein signaling 4 (Homo sapiens) + Guanine nucleotide-binding protein G(o) subunit alpha (Homo sapiens) (P09471 whole entry, looked up): as above
Chain of Regulator of G-protein signaling 4 (Homo sapiens) + Guanine nucleotide-binding protein G(o) subunit alpha (Homo sapiens) (P49798 whole entry, looked up): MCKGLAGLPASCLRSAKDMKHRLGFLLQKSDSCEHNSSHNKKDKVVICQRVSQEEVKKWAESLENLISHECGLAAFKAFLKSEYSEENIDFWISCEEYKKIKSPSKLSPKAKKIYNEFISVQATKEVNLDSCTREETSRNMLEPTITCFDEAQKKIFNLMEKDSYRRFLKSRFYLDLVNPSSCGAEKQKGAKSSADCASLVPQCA

SMILES | RGS16–Galpha-o binding response [1] [%] | RGS19–Galpha-o binding response [2] [%] | RGS4–Galpha-o binding response [3] | RGS7–Galpha-o binding response [4] [%] | RGS8–Galpha-o binding response [5] [%] | inhibition [6] | binding response (% of control) [7] | response (percent of control binding) [8] | response (% of control binding) [9] | binding response (% of control) [10] | response (percent of control binding) [11]
CCOC(=O)c1oc2c(CN3CCN(C)CC3)c(O)ccc2c(=O)c1-c1ccc(Br)cc1 | 142 | 79.7 | 132% (active) | 318 | 107 | -0.6% (inactive) | 97.5% (inactive) | 95.5% (inactive) | 98.4% (inactive) | 96.9% (inactive) | 92.8% (inactive)
NC(=O)Cc1ccc2sc(-c3ccccc3)nc2c1 | 23.6 | 149 | 94.3% (active) | 92.4 | 84 | -0.3% (inactive) | 98.7% (inactive) | 43.6% (active) | 80% (inactive) | 55.9% (active) | 78.6% (inactive)
Cc1ccc(C)c(OCC(=O)N2CCN(C(=O)c3ccco3)CC2)c1 | 24.4 | 113 | 83.7% (active) | 89.8 | 88.5 | 2.8% (inactive) | 104% (inactive) | 104% (inactive) | 107% (inactive) | 106% (inactive) | 110% (inactive)
CCn1c(CSCc2c(Cl)cccc2Cl)n[nH]c1=S | 46.1 | 1140 | 55.9% (active) | -29.3 | 55.5 | 1.4% (inactive) | 89% (inactive) | 89.5% (inactive) | 88.1% (inactive) | 94.2% (inactive) | 83.5% (inactive)
CC(NC(=O)COC(=O)C1CCN(S(=O)(=O)c2ccccc2C(F)(F)F)CC1)c1ccccc1 (configuration not stated) | 327 | -23.1 | 118% (active) | 115 | 148 | -0.6% (inactive) | 98.3% (inactive) | 96.9% (inactive) | 99.8% (inactive) | 97.2% (inactive) | 97.7% (inactive)
COc1ccc(CCC(=O)OCC(=O)Nc2ccc(C)c(S(=O)(=O)N(C)C)c2)cc1 | 69.9 | -376 | 84.4% (active) | 45.2 | 57.7 | 2.5% (inactive) | 104% (inactive) | 104% (inactive) | 104% (inactive) | 103% (inactive) | 100% (inactive)
CN(C)CCN=c1cc(-c2ccccc2)oc2ccc(Cl)cc12 | 103 | 95.4 | 110% (active) | 155 | 102 | -3.8% (inactive) | 107% (inactive) | 111% (inactive) | 113% (inactive) | 107% (inactive) | 108% (inactive)
